Measured values reported in PubChem BioAssay (EPA / NIEHS).
Calls of active or inactive are those of the source. Rule for the calls: active = hit-call score of the fitted dose curve at least 0.9, where 1 is the maximum; inconclusive = response in the unintended direction; inactive = score below 0.9.

Molecular target: rat CYP3A2, Cyp3a2 (gene 266682) (UniProt P05183)
Assay: NVS_ADME_rCYP3A2: NovaScreen (NVS) CYP450-related Enzyme Activity (ADME) Assay for rat CYP3A2 (AID 2283128)
Procedure: NVS_ADME_rCYP3A2 is a biochemical, single-readout assay that uses extracted gene-proteins in a cell-free assay. Measurements were taken 0.5 hour after chemical dosing in a 96-well plate.NVS_ADME_rCYP3A2 is one of one assay component(s) measured or calculated from the NVS_ADME_rCYP3A2 assay. It is designed to make measurements of enzyme activity, a form of enzyme reporter, as detected with fluorescence intensity signals by Fluorescence technology.Data from the assay component NVS_ADME_rCYP3A2 was analyzed into 1 assay endpoint. This assay endpoint, NVS_ADME_rCYP3A2, was analyzed in the positive analysis fitting direction relative to Acetonitrile as the negative control and baseline of activity. Using a type of enzyme reporter, loss-of-signal activity can be used to understand changes in the enzymatic activity as they relate to the gene Cyp3a2. Furthermore, this assay endpoint can be referred to as a primary readout, because this assay has produced multiple assay endpoints where this one serves a enzymatic activity function. To generalize the intended target to other relatable targets, this assay endpoint is annotated to the cyp intended target family, where the subfamily is xenobiotic metabolism.
Binding assays used specific radioligands (tritiated, iodinated) with non-radioactive competitive displacement ligands in agonist or antagonist protocols (as indicated) and various reference compounds and inhibitors to titrate specific binding to receptors and transporters. Most enzyme assays (CYPs, kinases, phosphatases, proteases, HDACs) used recombinant protein and specific substrates (fluorescence mostly, some colorimetric and radioactive) and inhibitors, followed by a biochemical separation of substrate and product. All assays for the biochemical HTS were initially run in duplicate at a single concentration (10 uM for CYP450 assays and 25 uM for all others). Assay-chemical combinations meeting a pre-defined threshold (e.g., 30% inhibition and other criteria defined below) were then run in singleton concentration-response format with maximum concentration of 20 uM for CYPs and 50 uM for all others. Each assay was run with positive and negative controls, and concurrent controls on every plate. The follow-up (secondary) screen tested active chemical-pairs in concentration series, as well as a few additional assays not tested in the primary screen, some selected negative inactives, and several cases re-run in the concentration series for confirmatory purposes.

rat CYP3A2, Cyp3a2 (gene 266682), sequence (P05183 whole entry, looked up): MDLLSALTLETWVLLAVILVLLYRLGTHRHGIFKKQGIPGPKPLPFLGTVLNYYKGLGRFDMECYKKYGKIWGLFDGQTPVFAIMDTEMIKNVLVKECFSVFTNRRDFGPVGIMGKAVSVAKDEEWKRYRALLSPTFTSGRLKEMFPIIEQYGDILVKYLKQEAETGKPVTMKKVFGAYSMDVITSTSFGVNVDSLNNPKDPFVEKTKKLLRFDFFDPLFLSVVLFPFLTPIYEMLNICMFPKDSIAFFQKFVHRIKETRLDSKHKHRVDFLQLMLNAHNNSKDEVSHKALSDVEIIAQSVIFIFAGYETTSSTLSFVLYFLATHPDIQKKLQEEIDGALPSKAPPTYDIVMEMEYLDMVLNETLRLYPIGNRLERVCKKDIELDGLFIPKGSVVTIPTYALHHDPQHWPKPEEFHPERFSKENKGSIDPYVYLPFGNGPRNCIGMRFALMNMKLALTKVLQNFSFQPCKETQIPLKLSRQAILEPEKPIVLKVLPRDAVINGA

SMILES | AC50 | outcome
FC(F)C(F)(F)OCC(Cn1cncn1)c1ccc(Cl)cc1Cl (stereo not given) | 5.51 µM (active) | –
CC(C1CC1)C(O)(Cn1cncn1)c1ccc(Cl)cc1 (stereo not given) | 0.771 µM (active) | –
C[Si](Cn1cncn1)(c1ccc(F)cc1)c1ccc(F)cc1 | 1.07 µM (active) | –
C=C(C)[C@H]1Cc2c(ccc3c2O[C@@H]2COc4cc(OC)c(OC)cc4[C@@H]2C3=O)O1 | 2.88 µM (active) | –
CC1(C(=O)Nc2ccc(O)c(Cl)c2Cl)CCCCC1 | 3.42 µM (active) | –
CCOP(=S)(OCC)Oc1ccc([N+](=O)[O-])cc1 | 2.86 µM (active) | –
CCOP(=O)(SC(C)CC)N1CCSC1=O (stereo not given) | 8.56 µM (active) | –
COc1ccc(C(=CC(=O)N2CCOCC2)c2ccc(Cl)cc2)cc1OC | 6.54 µM (active) | –
COP(=O)(OC)SCn1c(=O)oc2cc(Cl)cnc21 | 6.18 µM (active) | –
CCc1cccc(C)c1N(C(=O)CCl)C(C)COC (stereo not given) | 6.68 µM (active) | –
CCCSP(=O)(OCC)Oc1ccc(Br)cc1Cl (stereo not given) | 7.4 µM (active) | –
CNc1cnn(-c2cccc(C(F)(F)F)c2)c(=O)c1Cl | – | inactive
CCOC(=O)CC(SP(=O)(OC)OC)C(=O)OCC (stereo not given) | – | inactive
CN(C)NC(=O)CCC(=O)O | – | inactive
C#CCC1=C(C)C(OC(=O)C2C(C=C(C)C)C2(C)C)CC1=O (stereo not given) | 3.03 µM (active) | –
CC[C@H](C)[C@H]1O[C@]2(C=C[C@@H]1C)C[C@@H]1C[C@@H](C/C=C(\C)[C@@H](O[C@H]3C[C@H](OC)[C@@H](O[C@H]4C[C@H](OC)[C@@H](NC)[C@H](C)O4)[C@H](C)O3)[C@@H](C)/C=C/C=C3\CO[C@@H]4[C@H](O)C(C)=C[C@@H](C(=O)O1)[C@]34O)O2 | 8.11 µM (active) | –
CCCOCC(=Nc1ccc(Cl)cc1C(F)(F)F)n1ccnc1 | 1.7 µM (active) | –
CSC1=N[C@@](C)(c2ccccc2)C(=O)N1Nc1ccccc1 | 7.11 µM (active) | –
CCOP(=S)(OCC)Oc1ccc2c(C)c(Cl)c(=O)oc2c1 | 0.83 µM (active) | –
COc1cccc(C(=O)NN(C(=O)c2cc(C)cc(C)c2)C(C)(C)C)c1C | 0.651 µM (active) | –
